# Out of some 360,000 compounds screened, about 1,800 (0.5%) were called active. The full list was thinned out, with actives kept by preference. Values without a mark were called inactive.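 How the source made its calls: active means mean inhibition of at least 75% with every replicate also reaching 75%; inconclusive means mean inhibition at least 75% but some replicate below; inactive means mean inhibition below 75%.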
# Assay: Shn3 3'UTR reporter decrease in osteoblasts – cell-based, Clone20 osteoblasts, firefly luciferase, set 2, Schnurri-3 inhibitor project, primary screen (AID 588674);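 further: 0% = median of neutral control wells and 100% = pilot-screen positive control compound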
# Conditions: Clone20 osteoblast Shn3 3'UTR firefly luciferase, 24 h; at 12.5 µM; active compounds read high
row,Structure (SMILES),inhibition
1,Cc1ccccc1C(=O)N1CCN(c2ccc(NC(=O)c3cccs3)cc2)CC1,23.5%
2,CC1(C(=O)NS(=O)(=O)c2cccc(OC(F)F)c2)CCN1C(=O)C1CC1 (stereo unspecified),-7.16%
3,c1ccc(-c2nccc(-c3ccc(-n4cnc5ccccc54)cc3)n2)nc1,11.2%
4,O=C(CSc1c2c(nc3ccc(Cl)cc13)CCCC2)NCc1ccco1,89.8% (active)
5,O=C(OCCN1C(=O)c2ccccc2C1=O)[C@@H]1CC(O)CN1S(=O)(=O)c1ccccc1[N+](=O)[O-] (stereo partly specified),-5.63%
6,Cc1ccc(-c2nc3ccc(Cl)cn3c2Cc2ccccc2)cc1,-75.7%
7,Cc1cccc(NC(=O)Cn2cc(C(=O)c3ccco3)c3ccccc32)c1,76.4%
8,CC(C)(C)c1ccc(/C=C2\Oc3c(ccc(O)c3CN3CCN(CCO)CC3)C2=O)cc1,7.57%
9,COc1ccc(CC(N)c2csc(NC(=O)Cc3ccccc3)n2)cc1 (stereo unspecified),-16.8%
10,Cc1onc(-c2ccccc2Cl)c1C(=O)N(Cc1ccc(N(C)C)cc1)C(C)C,15%
11,CC(C)C[C@H]1CNC(=S)N1C[C@H]1CCCN1C[C@H](Cc1ccc(O)cc1)N1C[C@H](Cc2ccc(O)cc2)N(CC2CCCCC2)C1=S,9.03%
12,Cc1nc2ccccc2cc1OCc1ccc(F)cc1,85.8% (active)
13,CN(C)S(=O)(=O)c1ccc(C(=O)NCC(C)(C)N2CCOCC2)cc1,23%
14,C=CCSc1nc(N)cc(=O)[nH]1,15.2%
15,Oc1c(CN2CCCC2)cc(COCc2ccccc2)c2cccnc12,86% (active)
16,COc1cc2c(cc1OC)C(=O)NCC(C)(C)O2,9.62%
17,CCCn1c(=S)[nH]c2ccc(C(F)(F)F)cc21,-4.29%
18,N#Cc1c(-c2ccc(F)cc2)cc(C2CC2)nc1SCC(=O)c1cccs1,-3.6%
19,COc1cccc(CN(C)CC(=O)Nc2sc3c(c2C#N)CCC3)c1,-22.6%
20,O=C(CSc1nnnn1-c1ccccc1)NCc1ccco1,4.12%
21,O=C(O)C(=Cc1ccc([N+](=O)[O-])cc1)CCc1ccccc1,-2.04%
22,CS/C(=C\C(=O)c1ccco1)Nc1ccccc1Cl,-15.1%
23,O=C(NCc1ccc(F)cc1)c1cc(C2CCCCN2C(=O)c2cccs2)on1 (stereo unspecified),4.41%
24,CC(CN1CCCCC1)OC(=O)c1ccccc1Cl (stereo unspecified),-3.13%
25,Cc1ccc(C)c(S(=O)(=O)N2CCN(c3ncnc4sccc34)CC2)c1,86.3% (active)
26,O=c1c2ccccc2ncn1/N=C/c1ccccc1,-28%

row,Structure (SMILES),inhibition
1,Cc1cc(-c2n[nH]c(=S)n2/N=C/C(Br)=C/c2ccccc2)n[nH]1,90.7% (active)
2,COc1ccc2cc(C3=CC(=O)C[C@H](c4ccc5c(c4)OCO5)C3)ccc2c1,-45.2%
3,Nc1ncnc2c1ncn2[C@@H]1O[C@H](C(=O)NCC(F)(F)F)[C@@H](O)[C@H]1O,2.47%
4,COc1ccc(S(=O)(=O)N2CCCCCC2)cc1NC(=O)Cc1ccc(OC)c(OC)c1,6.94%
5,COc1ccc(C(O)c2nc(-c3ccc4c(c3)OCO4)cs2)cc1 (stereo unspecified),-17.7%
6,Cc1ccccc1NC(=O)Cn1cc(C(=O)C2CC2)c2ccccc21,8.79%
7,COc1cc(C(O)c2nc(-c3cccc(C(=O)O)c3)cs2)ccc1F (stereo unspecified),-16.5%
8,O=C(/C=C/c1ccc([N+](=O)[O-])cc1)NCCSCc1ccco1,-1.26%
9,O=C(OC12CC3CC(CC(C3)C1)C2)c1ccc(NCc2cc(O)ccc2O)cc1,98.1% (active)
10,CC1=C(C(=O)N2CCOCC2)CC(CC(=O)NCc2ccco2)C(=O)N1Cc1ccc(F)cc1 (stereo unspecified),-16.3%
11,COc1ccc(CC(N)c2csc(NC(=O)Nc3ccc(C(C)C)cc3)n2)cc1 (stereo unspecified),96.6% (active)
12,Cn1c2ccc(F)cc2c2nnc(NN)nc21,-1.82%
13,COc1ccc(SCc2noc(C(=O)NCC3CCCO3)c2C(=O)O)cc1 (stereo unspecified),5.13%
14,Cc1ccc(NC(=S)N2CCCC(c3ccccc3)=N2)cc1,20.9%
15,Cc1[nH]c2ccccc2c1-c1ccc(Cl)nn1,-0.142%
16,Cc1c(Br)c([N+](=O)[O-])nn1CC(=O)Nc1sc2c(c1C(=O)OC(C)C)CCC(C)C2 (stereo unspecified),-5.32%
17,Cc1ccc(C)c(N2CCN(C(=O)CCCCCn3c(=S)[nH]c4ccc(N5CCOCC5)cc4c3=O)CC2)c1,87.2% (active)
18,O=C(O)c1[nH]c2ccccc2c1C(c1cccc(O)c1)c1c(C(=O)O)[nH]c2ccccc12,0.858%
19,CCOc1ccc(N(C)S(=O)(=O)c2cnc[nH]2)cc1,14%
20,COc1ccc(-c2csc3ncnc(N4CCN(S(=O)(=O)c5ccccc5C#N)CC4)c23)cc1,-3.1%
21,COc1ccc(CC(N)c2csc(NC(=O)NC(c3ccccc3)c3ccccc3)n2)cc1 (stereo unspecified),80.7%
22,O=C(NC(=S)Nc1ccc(Br)cc1F)C1CCCCC1,-15.2%
23,NC(=O)C1CCN(C(=O)c2cc(S(=O)(=O)N3CCN(c4ccccc4)CC3)ccc2Cl)CC1,-11.1%
24,O=C(Cn1cc(C(=O)C2CC2)c2ccccc21)Nc1ccccc1Cl,87.4% (active)
25,CCOc1c(Nc2cccc(Cl)c2)c(=O)c1=O,-16.6%

# Source: PubChem BioAssay AID588674 (Broad Institute, 2011)
